Assay in all cases: NCI-60 one-dose screen, 48 h (100 = growth as untreated, 0 = no growth, -100 = all killed)
What all share (settings): 10 µM unless noted

In test [1] the test system is NCI-H23 lung.
Test [2] deals with NCI-H322M lung.
Test [3] deals with HOP-62 NSCLC.
Test [4] relates to NCI-H460 lung.
Test [5] deals with HOP-92 NSCLC.
In test [6] the test system is NCI-H522 lung.
The test system of test [7] is A549/ATCC NSCLC.
Test [8] has as its system 786-0 renal.
For test [9], the system named is DU-145 prostate.
Test [10] deals with COLO 205 colon.

This is part of a sample that, as a whole, favours compounds with a hit. Of some 83,000 tested, about 20% had one in any assay.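 Values shown are percent growth following 48 h exposure of cells in 96-well plates to a single concentration of compound; below 10 was considered active.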 Unmarked numbers belong to inactive results. Calls of active or inactive are those of the source.

Regarding `C[C@@H](C(=O)NCCCC#Cc1cnc(Nc2ccc(C#N)cc2)nc1NC1CC1)N(C)C(=O)/C=C/CN(C)C`, the growth was 22.8% in test [1]; 63% in [2]; 44.2% in test [3]; 15.3% in test [4]; 107% in test [5]; 59.1% in test [6]. Also, the growth in test [7] was 32.8%; in test [8], 39.8%; in test [9], 38.4%.
`O=C(/C=C/c1ccc(C(F)(F)F)cc1)c1ccc(Nc2nc(NCCO)nc(Nc3ccc(Cl)cc3)n2)cc1`: the growth in test [1] is 76.4%; in test [2] it was 86.1%; in test [3] it was 53.2%; in test [4], 28.7%; in test [6] it was 65.3%; in test [7], 26.6%. For the same compound, the growth in [8] is -41% (active); in [9], 58%.
Consider `COC(=O)c1ccc(NC(=O)CSc2nc3ccccc3c(=O)n2-c2ccccc2)cc1`, for which the growth in test [1] is 95.4%; in test [2], 103%; in test [3], 106%; in [4] it was 99.2%; in test [6], 80.6%; in [7], 88.8%. Besides, the growth was 100% in test [8], 120% in test [10] and 108% in test [9].
With `CC(=Nc1ccccc1)C1=C(O)C(Cc2ccc(F)cc2)NC1=O` (stereo not given), the growth is 30.7% in test [1]; 37.5% in [2]; 42.7% in test [3]; 13.4% in [4]; -9.06% (active) in test [6]; 35.9% in [7]. Moreover, the figures for the growth in test [8], in test [10] and in [9] were 48.2%, -52.1% (active) and 8.32% (active), respectively.
For the compound `COc1ccc(C2Nc3ncnc(N)c3N=C3c4ccccc4C(=O)C32)cc1` (stereo not given), the growth in [1] is 101%; in test [2], 101%; in [3], 85.2%; in test [4], 104%; in test [6] it was 101%; in [7] it was 96.3%. The growth is 93.5% in test [8], 93.2% in test [10] and 102% in test [9].
Regarding `COc1ccccc1C(=O)/C=C/c1ccccc1`, the growth in test [1] was 83.4%; in test [2] it was 86.1%; in test [3] it was 86.9%; in test [4] it was 66.4%; in [6], 81.8%; in test [7], 76.1%. The growth was 101% in [8], 117% in test [10] and 32.1% in test [9].
For the compound `O=C1/C=C/[C@@H](O)[C@@H]2C[C@@H](O)C[C@H]2/C=C/CCCCO1`, the growth in [1] was 13%; in test [2], 33.2%; in [3] it was 23.8%; in [4], 7.12% (active); in test [6] it was 19.4%; in test [7], 23.1%. The growth in test [8] is 3.17% (active); in test [10], -49.7% (active); in test [9] it was 19.3%.
For the compound `O=C(CSc1ncccc1C(=O)O)Nc1ccc(Oc2ccccc2)cc1`, the growth was 104% in test [1]; 99% in test [2]; 93.8% in [3]; 102% in test [4]; 105% in test [6]; 98% in test [7]. Further, the figures for the growth in test [8], in [10] and in test [9] were 99.8%, 108% and 110%, respectively.
For `CCN1C(=O)N(CC)C2C1NC(=S)N2/N=C/C=C/c1ccccc1OC` (stereo not given), the growth was 24.3% in test [1]; 43.9% in [2]; 44.4% in test [3]; 5.86% (active) in [4]; 4.46% (active) in [6]; 22.5% in [7]. Also, the growth in test [8] is 20.2%; in test [10], -46.2% (active); in test [9], 9.85% (active).
On to `O=C(Nc1ccc(I)cc1F)c1cc(F)ccc1O`, for which the growth in test [1] was -2.66% (active); in test [2] it was 4.87% (active); in [3] it was -16.6% (active); in [4] it was 1.95% (active); in test [6], -15.8% (active); in test [7], 6.45% (active). In addition, the results for the growth in test [8], in test [10] and in test [9] were -0.577% (active), 25.1% and 15.1%, respectively.
On to `COc1c(B(O)O)cccc1-c1nc2ccc3n[nH]c(F)c3c2c2c1CCCC2`, for which the growth in [1] is 92.9%; in test [2], 92.6%; in [3], 66.3%; in [4] it was 47.2%; in test [6], 59.4%; in [7], 66%. The growth in test [8] was 69.5%; in [9], 77.7%.
Regarding `O=[N+]([O-])c1cc2c(ccc3occc32)o1`, the growth is 39.5% in [1]; 61% in test [2]; 63.5% in [3]; -28.2% (active) in test [4]; 25.7% in [6]; 26.1% in [7]. For the same compound, the figures for the growth in test [8], in test [10] and in test [9] were 71.3%, -24.1% (active) and -7.23% (active), respectively.
In the case of `CC/C(=C(\CC)c1ccc(OCC[N+](C)(C)C)cc1)c1ccc(OC)cc1`, the growth in [1] is 56.7%; in test [2], 99.3%; in test [3], 62.4%; in test [4] it was 40.1%; in test [5], 45.3%; in test [6], 32.7%. Besides, the growth is 53% in [7], 91.1% in [8] and 94.9% in test [9].
`CC(=O)O[C@@H]1/C=C/C(=O)N[C@@H](C)CCC/C=C/[C@@H]2CCC[C@H]21`: the growth is 98.2% in [1]; 93.2% in [2]; 99% in test [3]; 107% in [4]; 37.9% in test [6]; 108% in [7]. Further, the growth in [8] was 101%; in test [10], 114%; in test [9], 112%.
For the compound `O=C(Nc1ccc(Br)cc1F)c1cc(Cl)ccc1O`, the growth in test [1] was -8.01% (active); in [2] it was 4.59% (active); in test [3], -14% (active); in test [4], 3.19% (active); in [6], -8.76% (active); in test [7], 8.65% (active). Further, the growth is -6.93% (active) in test [8], 24.2% in [10] and 11.8% in test [9].
Turning to `O=c1oc2ccc(I)cc2c(=O)n1-c1ccc(Br)cc1F`, the growth in test [1] is 5.56% (active); in [2] it was 5.24% (active); in test [3] it was -11.7% (active); in test [4], 2.84% (active); in [6], -10% (active); in [7] it was 7.12% (active). Besides, the figures for the growth in [8], in test [10] and in test [9] were 4.56% (active), 50.3% and 16.6%, respectively.
On to `CCN1C(=O)N(CC)C2Nn3c(s/c(=C\c4ccccc4F)c3=O)=NC21` (stereo not given), for which the growth in [1] was 41.8%; in test [2], 59.4%; in test [3], 59.3%; in [4] it was 21.6%; in test [6], 27.5%; in test [7], 31.6%. Further, the growth in test [8] is 49.3%; in [10], 7.99% (active); in test [9] it was 37.4%.
As to `CCOc1cccc(/C=N\Nc2nc(=O)cc(C(=O)OC)s2)c1O`, the growth was 85.7% in test [1]; 54.2% in test [2]; 85.6% in [3]; 44% in test [4]; 79.3% in test [6]; 63.1% in [7]. For the same compound, the growth in test [8] was 83.9%; in [10], 91.6%; in [9], 103%.
Take `COc1cc(CNC(=O)c2ccsc2Nc2ccnc(C(F)(F)F)c2)ccc1O`: the growth was 92.3% in test [1]; 95.3% in [2]; 126% in [3]; 102% in test [4]; 87% in [6]; 100% in test [7]. The growth in [8] is 98.1%; in test [10] it was 106%; in [9], 107%.
On to `Nc1nonc1-n1nncc1-c1cccnc1`, for which the growth in test [1] is 102%; in test [2] it was 101%; in test [3], 110%; in test [4], 111%; in test [6], 112%; in test [7], 94.7%. Also, the results for the growth in test [8], in test [10] and in test [9] were 104%, 114% and 112%, respectively.
Take `COc1cccc(C2=NN3C(C2)c2ccccc2OC3c2ccc(/C=C3\SC(=O)NC3=O)cc2)c1` (stereo not given): the growth in [1] is 92.3%; in [2] it was 97.8%; in test [3], 110%; in [4], 101%; in [6], 87.8%; in test [7] it was 103%. The results for the growth in [8] and in test [9] were 95.6% and 106%, respectively.
For `O=C(Nc1ccc(F)cc1F)c1cc(I)ccc1O`, the growth was 8.86% (active) in [1]; 8.13% (active) in test [2]; 2.05% (active) in test [3]; 6.03% (active) in test [4]; -12.4% (active) in [6]; 6.86% (active) in [7]. Further, the growth in [8] was 12.3%; in [10], 77.8%; in test [9], 19.1%.
For the compound `O=c1oc2ccc(Cl)cc2c(=O)n1-c1cc(C(F)(F)F)cc(C(F)(F)F)c1`, the growth in [1] was -5.36% (active); in [2], 3.4% (active); in [3], -9.09% (active); in [4], 1.5% (active); in test [6], -14.3% (active); in test [7], 6.11% (active). In addition, the results for the growth in test [8] and in [9] were -11.8% (active) and 14.4%, respectively.
In the case of `COc1cccc2c(=O)c3c(sc12)c(NCCCNCCO)nc1ccccc13`, the growth in test [1] was 63.1%; in [2], 53.4%; in test [3] it was 44.4%; in [4] it was -75.1% (active); in test [6], 60.9%; in test [7], 34.5%. Moreover, the values for the growth in test [8] and in test [9] were 56.3% and 41.4%, respectively.
Consider `Cc1ccc(NC2=CC(=O)C(=O)c3ccccc32)c(C)c1`, for which the growth was -25.5% (active) in test [1]; 57.7% in test [2]; 27.3% in test [3]; -56.7% (active) in [4]; 47.6% in [6]; 5.75% (active) in test [7]. Moreover, the results for the growth in test [8], in test [10] and in test [9] were 99.4%, 85% and -60.8% (active), respectively.
On to `CCCC(c1nnnn1C1CCCCC1)N1CCN(C(=O)c2ccco2)CC1` (stereo not given), for which the growth in test [1] is 71%; in test [2] it was 97.5%; in test [3] it was 79.2%; in test [4] it was 40.6%; in [6], 62.5%; in test [7], 55.2%. Also, the growth was 74.9% in [8], 73.4% in test [10] and 69.7% in [9].
Regarding `COc1cc(/C=C2\Oc3cc(OCCCN4CCCC4)ccc3C2=O)cc(OC)c1`, the growth in [1] was 69.9%; in [2] it was 77.1%; in [3], 91.5%; in test [4] it was -71.1% (active); in test [6] it was 76.7%; in test [7], 33.2%. In addition, the figures for the growth in [8], in [10] and in [9] were 73.6%, 71% and 33.6%, respectively.
Turning to `COc1c2ccoc2c(/C=C/C=O)c2oc(-c3ccccc3)cc(=O)c12`, the growth in [1] was 50.4%; in test [2] it was 87.7%; in [3], 59.7%; in test [4], 89.4%; in test [6], 67.9%; in test [7], 91.3%. The growth in test [8] was 94.4%; in [10], 116%; in test [9] it was 63.1%.
Take `COC(=O)[C@@H]1CCCN1C(=O)[C@H]1CCCN1C(=O)[C@@H](Cc1c[nH]c2ccccc12)NC(=S)Nc1cc(C(F)(F)F)cc(C(F)(F)F)c1`: the growth in test [1] was 63.8%; in test [2], 38.8%; in test [3], 65.2%; in [4] it was 16.2%; in [6] it was 69.8%; in test [7], 28.4%. The growth in [8] was 52.5%; in test [10], 22%; in [9] it was 57.7%.
Consider `CN=c1ccc2nc3ccc(N)cc3sc-2c1`, for which the growth is 13.3% in test [1]; 42% in test [2]; 29% in test [3]; 27.6% in test [4]; 10.5% in [6]; 9.37% (active) in [7]. For the same compound, the growth in [8] is 48.8%; in test [10] it was 1.63% (active); in [9], 75.3%.

These data come from PubChem BioAssay (NCI).
